Experimental data published in ChEMBL document CHEMBL3988442, “University of Dundee, Small-Polar-MMV Screening Library” (2021).
Out of some 48,000 compounds screened, about 13,000 (27%) showed an effect of 50% or more. Some of the results follow.

Each compound was assayed on Wolbachia pipientis (assay: Anti-Wolbachia Cell-Based Screen). Details: 5 µM.
Type: functional
Parameters: scale not given: in the data most compounds retested in dose-response had high values

Row | Compound | Percent Effect [%]
1 | CC(C)c1cc(C(=O)N2CCN(c3ccc(F)c(Cl)c3)CC2)n(C)n1 | -4.845
2 | Cc1ccc(CN2CCCn3cnc(COCC4CC4)c3C2)o1.O=C(O)C(F)(F)F | 8.584
3 | Cc1nc2c(c(NCCc3nc(C)c(Cl)s3)n1)CCNCC2 | 2.221
4 | c1nc(N2CCCC(Cn3cncn3)C2)c2sccc2n1 (stereo not drawn) | 164.6
5 | CC(C)c1nccn1CC(=O)Nc1ccnn1C(C)C(C)C (stereo not drawn) | 205.7
6 | COCC(=O)NCCc1nc(N(C)C)ncc1-c1ccncc1 | 144
7 | COc1coc(CN2CCCC(CCc3ccccc3F)C2)cc1=O (stereo not drawn) | 19.37
8 | O=C(O)C(F)(F)F.O=C(c1ccncc1)N1CCOC2(COCCN(c3cncnc3)C2)C1 (stereo not drawn) | -8.943
9 | O=C(NC[C@]1(O)CN(Cc2ccc(F)cc2)C[C@H]1O)c1ccccn1 | 127.5
10 | CCC(=O)N1CC[C@@H](c2ccc3ccccc3c2)[C@H](O)C1 | -8.5
11 | O=C(O)C(=O)O.c1cnc(-c2noc(C3CN(Cc4ccc5c(c4)CCO5)C3)n2)cn1 | 6.909
12 | CC(C)Cc1cc(C(=O)NCC(O)c2ccc(F)cc2)n(C)n1 (stereo not drawn) | 0.3453
13 | Cc1cc2c(N3CCCC(OCc4cccnc4)C3)ncnc2s1 (stereo not drawn) | 0.4664
14 | CC(C)(C)c1ccc(=O)n(CN2CCCC(C(F)(F)F)C2)n1 (stereo not drawn) | -4.138
15 | Cc1ccoc1C(=O)N1CC(C(=O)N2CCOCC2)C2(CCOCC2)C1 (stereo not drawn) | -39.43
16 | CCc1cccc(CC(=O)NC2CCN(C(=O)NC(C)(C)C)CC2)c1 | -13.61
17 | CCN1CC[C@@]2(C(=O)N3CCOCC3)CCN(C(=O)NC)CC[C@@H]12.O=C(O)C(F)(F)F | -38.24
18 | CCc1nccn1C1CCCN(C(=O)c2ccc3[nH]c(=O)[nH]c3c2)C1 (stereo not drawn) | 0.4559
19 | COCCN(Cc1ccc(F)cc1Cl)C(=O)c1csnn1 | 2.289
20 | Cc1cc(C(=O)N2CCN(c3nc4ccccc4s3)CC2)no1 | 133.9
21 | Cc1ccc(C(=O)N(Cc2cccc(F)c2)C2CC2)c(=O)[nH]1 | -0.8552

Row | Compound | Percent Effect [%]
22 | CC(NC(=O)Nc1cc(F)ccc1N1CCCCC1)c1nncn1C (stereo not drawn) | -5.475
23 | COCC1CN(Cc2ccc(F)cc2)Cc2nnn(CC3CC3)c21.O=C(O)C(F)(F)F (stereo not drawn) | -1.939
24 | COCCN(CCOC)Cc1nc2c(cnn2C)c(=O)[nH]1 | 107.8
25 | NC(=O)c1cc2c(nc1CCOCc1ccccc1)CCC2 | 91.73
26 | CC(C)Nc1nc(N2CCCC2)nc2c1CN(c1ncc(F)cn1)CC2 | 118.9
27 | O=C(NC1CCCNC1=O)c1ccc2nc(-c3ccc(F)cc3)cn2c1 (stereo not drawn) | -16.52
28 | CNC(=O)CNC(=O)Nc1ccc(Br)c(F)c1 | -1.14
29 | Cc1occc1CNC(=O)C1(C)CCCN(C(=O)c2ccccc2)C1 (stereo not drawn) | 10.24
30 | Cn1ncc2c(=O)[nH]c(CN3CCCc4cc(F)cc(F)c43)nc21 | -18.5
31 | CN(CC(=O)N1CCCC1)C(=O)c1ccccc1F | 15.74
32 | CCN(Cc1cnn(CC)c1)C(=O)Cn1c(=O)ccc2ccccc21 | 8.668
33 | O=C(NCC(F)(F)F)C1CN(C(=O)c2cnccn2)C1 | -11.97
34 | O=C(NC1CC1)[C@H]1CC[C@@H]2[C@@H](CCN2CCOCc2ccccc2)O1.O=C(O)C(F)(F)F | 6.133
35 | CC(C)c1nnc2n1CCN(C(=O)c1ccc(Cn3cccc3)cc1)C2 | -2.793
36 | CCCN1CCCn2nc(CNC(=O)CC3CCS(=O)(=O)C3)cc2C1 (stereo not drawn) | -3.917
37 | CC(C)c1cnc(CN2CCCS2(=O)=O)o1 | 3.272
38 | CCN1CCCN(c2ccc(-n3ccc(C)n3)nn2)CC1 | -3.628
39 | O=C(C[S+]([O-])Cc1ccc(F)cc1Cl)NC1CCCC1 (stereo not drawn) | 9.339
40 | O=C(CCOc1ccccc1Cl)N1CCN(c2cnccn2)CC1 | 81.46
41 | COc1cccc(-c2c[nH]c(C3CCCN3)n2)c1.Cl.Cl (stereo not drawn) | -13.27
42 | CCC[C@H]1CN(CCS(C)(=O)=O)C[C@@H]1NC(=O)c1cc[nH]n1 | -12.34

Row | Compound | Percent Effect [%]
43 | CSc1nc2ncc3c(=O)n(C)ccc3n2n1 | 108.2
44 | Cc1nnc2n1CCN(C(=O)CN1C(=O)C(C)Oc3ccccc31)C2 (stereo not drawn) | 3.234
45 | CN(C)C(=O)[C@H]1C[C@@H]2CCN(Cc3ccoc3)C[C@@H]2O1.O=C(O)C(F)(F)F | 113.2
46 | COc1ccnc(NC(=O)CSCc2cccnc2)c1 | 1.726
47 | Cc1nc(CN2C(=O)COC3(CCN(Cc4nccs4)CC3)C2C)cs1.O=C(O)C(F)(F)F (stereo not drawn) | -7.401
48 | Cc1ccc(NC(=O)c2ccc(=O)n(CC(=O)Nc3nccs3)n2)cc1 | 101.8
49 | COCc1noc(-c2ccc(N(C)Cc3ccc(C)o3)nc2)n1 | -8.335
50 | CN(C)C(=O)N1CCN(c2ccc(Cl)nn2)C(=O)C1 | 97.53
51 | Cc1ccc(CN2CCN(c3nc4c(s3)c(C)nn4C)C(C)C2=O)cc1 (stereo not drawn) | -1.858
52 | CCOc1cccc(CN(Cc2cnn(C)c2)CC(C)C)c1O | 5.177
53 | O=C(NCC(O)COc1cccc(F)c1)c1ccoc1 (stereo not drawn) | 11.74
54 | CCc1nc(N)sc1C(=O)N1CCCC(COc2cccc(C)c2)C1 (stereo not drawn) | -15.03
55 | Cc1cc(N2C[C@H](NC(=O)C3(C#N)CCOCC3)[C@@H](C(C)C)C2)ccn1 | 95.25
56 | CCc1nc2c(N3CCC4(CC3)CC(=O)N(CC(C)C)C4)ncnc2o1 | -4.027
57 | Cc1cc(CN2CCC(CNC(=O)c3ccc4[nH]cnc4c3)C2)[nH]n1 (stereo not drawn) | 4.896
58 | CN1CC[C@]2(CN(Cc3nccs3)C[C@H]2c2ccccc2)C1=O.O=C(O)C(F)(F)F | -12.3
59 | CCOc1ncnc2c1CCN(Cc1csc(C)n1)CC2.O=C(O)C(F)(F)F | 7.701
60 | COC(=O)C1CCCN1C(=O)c1ccc(Cl)cc1F (stereo not drawn) | 16.38
61 | CS(=O)(=O)N1CC[C@H]2O[C@@H](C(=O)NCc3ccco3)CC[C@H]21 | -0.8352
62 | CN(C)C(=O)N1C[C@@H]2CC[C@H](C1)N(Cc1nnc(-c3ccccc3)o1)C2 | 137.1
63 | Cc1cc(C)n(CCC(=O)N2CCCC(n3cncn3)C2)n1 (stereo not drawn) | -3.067
